# Reference: PubChem BioAssay AID2205 (University of Pittsburgh Molecular Library Screening Center, 2009)
# About 1,600 (0.8%) of roughly 200,000 compounds were called active.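 The calls were made as follows: active = plate Z-score above 3 for both tubulin-high and condensed-nucleus cell shares, with cell loss under 80%, at 10 µM; inactive = the rest, inconclusive results apart.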 The sample as a whole holds a higher share of actives than the screen did.
# Test: tubulin staining increase by stabilizing compounds – imaging, high-content imaging, primary screen (AID 2205);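 as to % tubulin-high responders: anti alpha tubulin signal scored within the nucleus-defined area of each cell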;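 as to toxicity: 0% = mean cell density of plate MIN control wells and 100% = no cells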
# Conditions: HeLa tubulin immunostaining HCS, 24 h, at 10 µM; % Hoechst-high responders: measured here: nuclear condensation Hoechst responders, stronger effect = higher value, share of cells brighter than vehicle mean+2SD; % tubulin-high responders: stronger effect = higher value, share of cells brighter than vehicle mean+2SD; toxicity: measured here: cytotoxicity by cell density
Compound,% Hoechst-high responders,% tubulin-high responders,toxicity
COc1ccccc1Nc1nc(N)nc(CN(C)C2CCCCC2)n1,1.52%,3.4% (inactive),5.42%
COc1ccc(C(=O)n2nc(-c3ccc(Cl)cc3)nc2N)cc1OC,2.89%,4.28% (inactive),4.28%
COc1ccccc1-c1nc(C#N)c(N2CCC(C(N)=O)CC2)o1,1.21%,0.805% (inactive),3.26%
O=C(COC(=O)c1cc(S(=O)(=O)N2CCCCC2)ccc1Cl)NCc1ccco1,2.04%,2.32% (inactive),4.83%
COc1ccc(C(=O)NN(C)c2nc(-c3ccccc3)cc(C)c2S(C)(=O)=O)cc1,3.04%,2.71% (inactive),4.33%
CCCCCCCC1(C)NC(=O)N(CC(=O)Nc2cc(C)on2)C1=O (stereo not drawn),2.15%,3.92% (inactive),9.17%
CCOC(=O)c1[nH]c2c(c1C)C(=O)CC(c1ccc(N(C)C)cc1)C2 (stereo not drawn),1.67%,6.74% (inactive),9.96%
Cc1csc(NC(=O)Nc2ccccc2[N+](=O)[O-])n1,2.72%,1.89% (inactive),4.62%
COc1cc2c(cc1OC)C(c1ccc(C)o1)CC(=O)N2 (stereo not drawn),2.57%,2.94% (inactive),5.58%
Cc1cc(C)c(C#N)c(SCC(=O)Nc2ccccc2)n1,2.87%,3.04% (inactive),8.63%
CCN(CC)c1ccc(NC(=O)c2ccc(Cl)nc2)cc1,27%,43% (active),38.6%
CCN(CC)S(=O)(=O)c1ccc(N(C)CCc2ccc(OC)c(OC)c2)nc1,1.73%,5.42% (inactive),7.66%
COc1ccc(C)cc1NC(=O)CSc1nnc(CC(=O)Nc2ccccc2F)n1C,1.3%,2.49% (inactive),3.08%
COc1ccccc1NC1=NC(c2ccc(Cl)cc2)N=C(N)N1 (stereo not drawn),46.7%,18% (active),42.6%
COc1ccc(N2CCN(C(=O)CCSCc3ccccc3F)CC2)cc1,1.53%,3.62% (inactive),4.73%
Cc1oc2cc([N+](=O)[O-])c(O)c([N+](=O)[O-])c2c1C(=O)c1ccc(Br)cc1,1.62%,3.42% (inactive),6.71%
C=CCOC(=O)C1=C(C)NC(SCC(=O)OCC)=C(C#N)C1c1ccc(C)cc1 (stereo not drawn),1.55%,2.42% (inactive),8.87%
COC(=O)C1C(=O)NCC1c1ccc(C)cc1 (stereo not drawn),1.21%,1.21% (inactive),6.65%

Compound,% Hoechst-high responders,% tubulin-high responders,toxicity
C/[N+]([O-])=C\c1ccc([N+](=O)[O-])o1,1.53%,1.72% (inactive),3.24%
CCO[C@H]1OC(C(=O)Nc2ccccc2)=C[C@@H](C2CC2)[C@@H]1CCCO,1.42%,1.2% (inactive),3.73%
Cc1ccc(S(=O)(=O)C2(S(=O)(=O)c3ccc(C)cc3)CCCC2)cc1,39.1%,36.4% (active),67.7%
Oc1ccc(Cl)cc1/C=N/c1nc2ccccc2[nH]1,3.67%,2.45% (inactive),20.5%
COc1ccccc1CNC(=O)c1cc(=O)c2ccccc2o1,2.39%,1.71% (inactive),11.9%
COC(=O)c1ccc(NCC(=O)N2CCCCCC2)cc1,2.09%,3.14% (inactive),2.78%
CCOc1ccc(NC(=S)N2CCC(N(C)CC3CCCO3)CC2)cc1 (stereo not drawn),1.17%,2.22% (inactive),7.25%
CC(C)n1c(=O)[nH]c2cc(C(=O)Nc3ccccc3)ccc21,0.954%,1.61% (inactive),1.51%
CC[C@H]1CN2CCc3cc(OC)c(OC)cc3[C@@H]2C[C@@H]1C[C@H]1NCCc2cc(OC)c(OC)cc21,20.9%,55.7% (active),75.2%
O=S(=O)(c1cccc(C(F)(F)F)c1)N1CCN(c2cnccn2)CC1,2.29%,4.64% (inactive),6.14%
Cc1cccc(NC(=O)c2sc(-c3ccccc3)nc2-c2ccc([N+](=O)[O-])cc2)c1,5.34%,2.13% (inactive),9.44%
COc1ccccc1NC(=O)C1=C(C)Nc2nc3ccccc3n2C1c1cccs1 (stereo not drawn),37.9%,14.5% (active),54.8%
COc1ccccc1C1SCCN1C(=O)c1ccc([N+](=O)[O-])cc1 (stereo not drawn),3.5%,3.9% (inactive),3.11%
CC(C)c1csc(CN2CCC(CO)(Cc3ccccc3)CC2)n1,1.55%,3.05% (inactive),6.68%
CCCn1c(SCC(=O)Nc2ccc(C)c(S(=O)(=O)N3CCOCC3)c2)n[nH]c1=O,2.38%,5.82% (inactive),5.63%
CCOC(=O)c1sc2nc(CSc3ccccc3)[nH]c(=O)c2c1C,28.5%,17.6% (active),32.2%
CCCCOc1ccc(NC(=O)[C@@H]2CCCN2C(=O)C2CCN(S(=O)(=O)c3ccc(C)cc3)CC2)cc1,12%,23.9% (active),63.4%
CCOC(=O)c1cnc2ccc(F)cc2c1Nc1ccc2c(c1)OCCO2,3.26%,2.38% (inactive),9.58%
